# From the supplement of paper PMC6555819
# Experiments:
# Test in all cases: PBM binding z-score (relative to random genomic background probes); higher = stronger binding; sequences stand for … in GC…GCGATTGACAGCGTAGAATGAAGG
# [1] = tested on: RARb homodimer (NR concentration 270 nM)
# Method in brief: (§1)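 Binding z-scores take random background probes as their reference. They come from custom Agilent 4×180K protein-binding microarrays incubated 1 h with ligand-free nuclear receptor dimers, with antibodies against each partner (one per run) detecting binding. Scanned fluorescence was regression-normalized.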
# [2] = tested on: RARg:RXRa (NR concentration 270 nM, RXRa partner concentration 90 nM)
# Method in brief: as §1
# [3] = tested on: RARg homodimer (NR concentration 270 nM)
# Method in brief: as §1
# [4] = tested on: RXRa DBDmut IVT, anti-RXR (DBD mutation: RXRa K156A/R161A, NR concentration 90 nM)
# Method in brief: as §1
# [5] = tested on: RXRa homodimer (NR concentration 180 nM)
# Method in brief: as §1
# [6] = tested on: THRa:RXRa (NR concentration 90 nM, RXRa partner concentration 90 nM)
# Method in brief: as §1
# [7] = tested on: THRa homodimer (NR concentration 90 nM)
# Method in brief: as §1
# [8] = tested on: VDR homodimer (NR concentration 270 nM)
# Method in brief: as §1
Sequence,PBM binding z-score [1],PBM binding z-score [2],PBM binding z-score [3],PBM binding z-score [4],PBM binding z-score [5],PBM binding z-score [6],PBM binding z-score [7],PBM binding z-score [8]
AGAATCAGGTTATACGTAGATCAGGGAAGAAAGT,0.65,0.789,0.919,0.474,0.757,1.17,0.768,0.381
CCAGACAGGTGAAAGGTAACGCAGTCTGGTACGC,1.03,1.46,0.723,-0.16,2.42,1.08,-0.07,-0.146
CAAACTAGGTCAAGGTCGAAGTCGGTTTGTGCCA,3.74,4.38,5.12,2.45,3.49,3.55,2.45,2.48
ATCTCTAGGTAAATATAGTTCAGTGAATGCAAAT,1.1,1.03,1.14,0.551,0.623,1.05,0.0877,1.2
TCCATTAGTTGATTAGGGCAACCGAAACAGCGGA,0.875,0.57,0.556,1.09,0.491,0.718,0.498,0.246
TCGAGTTGGTTACCAATGGGGCATTCAGCTTTCT,-0.231,-0.62,-0.85,0.662,-0.558,-0.69,-1.23,-0.117
ATCTTTAGGTAAAGTTCAGTGAAAGATCGATAGA,2.48,1.99,2.45,1.71,1.15,1.52,0.0896,1.95
GGAACGAGGGCATTTGAGTTGATAGCATGGCGAT,0.691,1.17,1.29,3.42,0.881,3.57,-0.202,3.57
TCATATCGGTAAAGGTGAAAGTCGAACGATATGA,1.32,1.5,1.16,0.447,1.95,1.19,-0.551,-0.566
CCTTACGGGTCACTGACAGGTTAGAGCATTTGGA,3.12,5.7,4.77,1.55,5.51,2.68,0.0773,0.83
GCATATAGGTAATACAAGGTGAAAGGCCGATTGT,1.08,0.593,0.747,0.113,0.895,4.07,0.753,0.114
TTACCAAAGTGAGCTGAGGTCGTTGATCCAACTC,0.526,0.117,-0.105,-0.0811,0.805,3.02,1.36,1.95
TTACCAAGGTGGAGGTCGTTGATCCCTCTGTAGA,1.15,0.155,-0.0331,0.0989,1.41,1.4,0.145,1.32
GCGACTGGGGCCTCAGCAGGTTACCATAACTTAA,0.199,-0.489,-0.568,-0.479,-0.182,1.19,-0.118,-0.622
ACAATGAGGTTAAGATCAGGGAAACAGAATACAT,0.906,2.33,1.7,1.33,2.53,2.51,0.954,0.941
AGTCAAAGTTCCCTAGGTAACGTAAGATTCAGCT,0.045,0.0675,0.31,0.164,-0.00363,0.427,-0.151,-0.324
TGTCAAAGTTCAAAGATAACGTAAGTATCCACAC,3.35,5.44,6.18,4.22,4.6,1.86,-0.41,3.32
ATCGAAACGTCGAAGGTGAGTATACCCACCCGAA,-0.0717,0.382,0.461,-1.07,0.361,0.0237,-0.567,-0.497
TCTTGTGGATCAAAGGTTAAGAAAGCCGAAGCCT,1.42,1.5,0.798,0.751,3.43,1.47,-0.309,-0.0408

Sequence,PBM binding z-score [1],PBM binding z-score [2],PBM binding z-score [3],PBM binding z-score [4],PBM binding z-score [5],PBM binding z-score [6],PBM binding z-score [7],PBM binding z-score [8]
GCTAGTTGGTCAGTAAAAGGTCACACATCGGTCG,5.17,5.41,4.73,0.844,5.27,3.54,1.84,1.47
TCATATAGGAAATACAGGTGAAAGTCGGCATCTA,0.167,0.527,0.553,2.12,1.37,0.441,0.299,0.241
CTCGAAAGGTCGGTTAAGGTGAGTATACGGATAA,2.84,2.94,3.26,0.811,2.41,4.88,2.1,0.781
CCTTACGGGTCACTCCAGGTTATAGCCTCGGAGT,3.1,4.3,4.02,1.01,4.02,5.14,0.467,1.13
CTCGAAAGGTCGTGCTGAGGTGAGTATACCAAAC,3.29,5.56,4.04,1.92,4.81,4.6,1.38,1.06
TATACAGCGTCAAAGGCCAGAGTACGAATGTCGA,0.415,0.284,0.525,-1.06,0.258,-0.433,-1.11,-0.0431
GCAGACAGGTGAAACGTAGGTAACTCAGGGTGGC,0.622,0.956,0.393,-0.48,0.858,1.2,-0.606,-0.684
CGTACTGGGCCATTCAGAGGTCATTGATCATATG,4.23,4.62,3.63,1.64,3.95,3.33,1.54,3.81
CGTCCAAGGTCAATGCTAGGTCAGTGTAAGCATT,5.02,7.55,7,3.74,5.35,4.48,2.75,3.52
AGAACGAGGGCAATGAGTTGACAGCACGGGTGGC,1.2,1.33,1.73,1.54,1.02,1.19,-0.211,2.89
TAGCTTAGGTCATGGGCCAGTATACCACGCGAAC,3.13,4.31,4.67,0.975,3.74,3.68,2.42,0.172
CCTTGCGGGTCAAGGTTATAGCACGGGTGGTACG,3.04,4.37,4.11,0.089,4.68,3,0.776,1.01
TCTTGTAGCTCAAGCAGGTTAAGAAAGCCTGAGT,-0.116,-0.427,-0.42,0.0335,-0.207,0.103,-1.07,-0.763
CGAACGAGGACATGAGTTGATAGCAAATGCCGAT,0.159,0.527,1.16,1.52,0.107,2.23,1.28,0.998
CCTAGCAAGCCAATCTGGGTCACTCAAGGCTTGA,1.9,0.58,0.537,-0.0119,0.781,2.99,0.441,0.0159
TCTTGTAGATCAACTGGAGGTTAAGAAAGATCGA,0.645,1.23,0.313,0.336,0.971,1.1,-0.207,-0.0194
GATACAGGGTCAGCTAGAGGCCAGAGTTTGGAAA,3.66,6.53,4.92,1.38,4.29,3.04,0.526,1.17
CGTACGAGGGCATGAGTTGATAGCAAATGCCGAT,0.825,1.38,1.57,2.36,1.03,1.37,-0.172,1.67
AGAATGAGGTGATACGTAGATCAGGGAAGAAAGT,0.297,0.451,0.546,-0.351,0.719,1.57,0.357,-0.382

Sequence,PBM binding z-score [1],PBM binding z-score [2],PBM binding z-score [3],PBM binding z-score [4],PBM binding z-score [5],PBM binding z-score [6],PBM binding z-score [7],PBM binding z-score [8]
CCTTACGTGTCACGAGGTTATAGCACGACGAGCG,1.49,2.24,1.64,0.866,2.06,1.96,0.982,1.01
TTACCAAGGTGAGCTGAGGTTGTTGATCCAACTC,0.122,-0.185,0.109,-0.414,-0.0103,3.29,0.439,-0.373
GCAGACAGGTGAAACGCAGGTGACTCAGGGTGGC,0.561,1.85,0.482,-0.723,0.927,1.56,-0.166,-0.391
ATCTCTAGGTAAAGATAGATCAGTGAATGCAAAT,-0.493,0.264,0.561,-0.154,-0.137,0.0339,-0.214,-0.0693
ATCGAAAGGTCGTGAGGTGAGGATACAGAAAGGC,3.16,4.81,3.99,1.31,5.33,3.74,2.51,0.974
ATCTAAAGGTCGTGAGGTGAGTATACAGAAAGGC,3.14,4.55,4.01,2.22,5.37,3.44,1.84,1.7
CGATCGAGGGCATGAGTTGATAGCAAATGCCGAT,0.615,1.06,1.18,1.75,0.725,1.04,-0.645,1.5
TCGAGTAGGTTAGTCGGGGCATACAGCCAACATA,0.452,0.28,0.255,0.235,0.45,1.02,-0.188,-0.0779
CCTAGTTGGTCGGGAGGTCACACACCGGATATGA,4.12,4.67,3.83,0.718,5.07,3.56,2.93,3.06
CCGACTGGGGCATGAGGTTACCATAAGCCAGCCC,1.43,1.29,0.922,-0.569,1.25,1.89,0.853,-0.0736
CCTAGTTGGTCATGAGGTCACACACCGGATATGA,4.66,5.3,4.46,2,5.17,4.72,5.35,4.1
CTGACTGGGGCATAAGGTTACCATAAGCCAGCCC,1.92,1.99,1.46,-0.277,1.4,2.42,1.35,-0.328
TCATATAGGTAAAAGGTGAGAGTCGGTGTGGTAA,1.5,1.39,0.67,1.49,2.55,1.26,0.546,0.255
CCTTACGGGTCACGAGGTTAGAGCACGACGAGCG,3.63,6.04,5.46,2.04,6.47,3.45,0.765,1.84
CATCCAAGGTCAGCAGGTCAGTGAAAGCGACGTG,5.04,6.2,7.09,2.7,6.07,3.89,2.76,2.18
CGAACTAGGTCAATGACAGTGAATCTCCGCACGC,2.77,3.48,4.07,1.91,2.36,2.2,0.673,0.425
TCATATAGGTAAACAGGTCAAAGTCCGTAAGTTA,2.99,3.2,2.4,1.54,3.59,2.27,0.804,1.93
CGAACTAGGTCATTGAAAGGACAGTGAATAGTAA,3.34,6.37,4.98,2.17,2.84,3.16,0.878,0.863
AATACAGGGTCATGGTAGGCCAGAGTACGCACAG,3.69,5.54,4.93,3.15,6.91,4.38,1.95,3.24
